Laboratory results from PubChem BioAssay (Tox21).
Records with an inconclusive call do not appear. The source made the active and inactive calls. Unless noted, calls follow the shape of the dose curve; as a rule, active = well fitted curve in the direction sought with a large enough effect in the repeat runs; inconclusive = weak or mixed curves; inactive = no such curve, though single readings can be large; an effect the other way counts as inactive or inconclusive.

Legend:
[1] = qHTS assay to identify aromatase inhibitors - cell viability counter screen (AID 743084);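 also: cells stimulated with testosterone during compound exposure; nearly all actives have a fitted effect of over 55% in size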; also: potency is read from the fitted curve at half-maximal effect
[2] = biological target: Aryl hydrocarbon receptor (Homo sapiens) (UniProt P35869); assay: qHTS assay to identify small molecule that activate the aryl hydrocarbon receptor (AhR) signaling pathway (AID 743085); also: nearly all actives have a fitted effect of over 15% in size; also: potency is read from the fitted curve at half-maximal effect;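 as to activation: HG2L7.5c1 human HepG2 liver cells with stably integrated DRE-driven firefly reporter; series mostly up to about 70 µM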
Outline: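 Cell line HG2L7.5c1 (human hepatoma, 20× DRE-luc). Plated, 5 h 37C, compound/DMSO added, 24 h 37C. CellTiter-Fluor 30 min 37C → fluorescence; then ONE-Glo 30 min RT → luminescence.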

[3] = qHTS assay to identify small molecule that activate the aryl hydrocarbon receptor (AhR) signaling pathway - cell viability counter screen (AID 743086); also: nearly all actives have a fitted effect of over 45% in size; also: potency is read from the fitted curve at half-maximal effect;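 as to viability change, negative = cytotoxic: HepG2 liver cells carrying the AhR DRE luciferase reporter; series mostly up to about 70 µM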
Outline: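 HepG2-AhR-luc (HG2L7.5c1) cells, 4000/well, treated 24 h at 37 C with compound; viability measured as CellTiter-Fluor fluorescence after 30 min in the same wells as the luciferase read.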

[4] = biological target: Peroxisome proliferator-activated receptor gamma (Homo sapiens) (UniProt P37231); assay: qHTS assay to identify small molecule agonists of the peroxisome proliferator-activated receptor gamma (PPARg) signaling pathway (AID 743094; active = well fitted activation curve with a large enough effect in the signal ratio in the repeat runs, not every such curve was filed as active; the % refers to the signal ratio)
Outline: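 Beta-lactamase FRET fluorescence was the read-out after a 1 h room-temperature substrate step, following 17 h compound treatment at 37C of HEK293H cells expressing a UAS-driven bla reporter responsive to PPARg.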

[5] = biological target: Peroxisome proliferator-activated receptor gamma (Homo sapiens) (UniProt P37231); assay: qHTS assay to identify small molecule antagonists of the peroxisome proliferator-activated receptor gamma (PPARg) signaling pathway (AID 743191; calls by dose curve; also: series mostly up to about 63 µM; nearly all actives have a fitted effect of over 30% in size)
Outline: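 GeneBLAzer PPARg UAS-bla HEK293H cells, 5 h post-plating, exposed to compounds 17 h at 37C. LiveBLAzer B/G FRET substrate added for 1 h at room temperature; beta-lactamase reporter read by fluorescence intensity.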

[6] = qHTS assay to identify small molecule antagonists of the peroxisome proliferator-activated receptor gamma (PPARg) signaling pathway - cell viability counter screen (AID 743194); also: nearly all actives have a fitted effect of over 55% in size
Outline: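 Cytotoxicity counter screen in PPARg-bla HEK293H cells, same wells as reporter assay. Compounds plus 50 nM rosiglitazone (final) for 17 h at 37 C, then viability read by CellTiter-Glo luminescence.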

[7] = qHTS assay for small molecule agonists of the antioxidant response element (ARE) signaling pathway (AID 743202; active = well fitted activation curve with a large enough effect in the signal ratio in the repeat runs, not every such curve was filed as active; the % refers to the signal ratio)
Outline: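 Agonist mode reporter screen: HepG2 cells with ARE-controlled beta-lactamase are incubated with test compounds for 16 h at 37 C, and beta-lactamase activity is measured as fluorescence of cleaved B/G FRET substrate.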

[8] = qHTS assay for small molecule agonists of the antioxidant response element (ARE) signaling pathway - cell viability counter screen (AID 743203; calls by dose curve; also: nearly all actives have a fitted effect of over 55% in size)
Outline: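 HepG2 cells carrying ARE-driven beta-lactamase; 2,000 cells/well; 5 hrs plating; compound pinned from DMSO; 16 hrs 37C/5% CO2; CellTiter-Glo added; 30 min RT; luminescence.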

[9] = qHTS assay for small molecule activators of the heat shock response signaling pathway - cell viability counter screen (AID 743209); also: nearly all actives have a fitted effect of over 50% in size
Outline: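 Luminescence from CellTiter-Glo, added after the beta-lactamase FRET read, gave the viability signal. Cells were HSE-bla HeLa treated with DMSO-dissolved compounds for 5 h at 37 C following overnight plating.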

[10] = qHTS assay for small molecule activators of the heat shock response signaling pathway (AID 743210; active = well fitted activation curve with a large enough effect in the signal ratio in the repeat runs, with a control signal flat, not every such curve was filed as active; the % refers to the signal ratio;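 also: HeLa cells with beta-lactamase reporter driven by heat shock elements; series mostly up to about 63 µM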)
Outline: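 Quantitative high-throughput format using an engineered HeLa line in which heat shock response elements drive beta-lactamase; after 5 h with compound, cells received a B/G FRET substrate and fluorescence was read.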

[11] = qHTS assay to identify small molecule agonists of the peroxisome proliferator-activated receptor delta (PPARd) signaling pathway - cell viability counter screen (AID 743211); also: nearly all actives have a fitted effect of over 55% in size
Outline: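 HEK293H PPARd-bla, 3000 cells/well; 5 h preincubation 37C/5% CO2; cpd in DMSO, 17 h 37C; B/G FRET substrate 2 h RT; CellTiter-Glo 30 min RT, luminescence.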

[12] = qHTS assay to identify small molecule antagonists of the peroxisome proliferator-activated receptor delta (PPARd) signaling pathway - cell viability counter screen (AID 743213); also: nearly all actives have a fitted effect of over 50% in size
Outline: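 Same-well viability: cells pre-incubated 5 h, dosed with compound plus 300 nM L165041, kept 17 h at 37 C, FRET substrate 2 h RT, then CellTiter-Glo 30 min RT and luminescence.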

[13] = biological target: Peroxisome proliferator-activated receptor delta (Homo sapiens) (UniProt Q03181); assay: qHTS assay to identify small molecule antagonists of the peroxisome proliferator-activated receptor delta (PPARd) signaling pathway (AID 743215; active = well fitted inhibition curve with a large enough effect in the signal ratio in the repeat runs, not every such curve was filed as active; the % refers to the signal ratio;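 also: cells stimulated with agonist L165041 at 300 nM final during compound exposure; series mostly up to about 62 µM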)
Outline: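 Read-out is beta-lactamase FRET fluorescence, measured 2 h after substrate addition at room temperature. Beforehand, UAS-bla HEK293H cells carrying the PPARd reporter were exposed to compounds with L165041 at 300 nM final for 17 h at 37 C.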

[14] = biological target: Bile acid receptor (Homo sapiens) (UniProt Q96RI1); assay: qHTS assay to identify small molecule antagonists of the farnesoid-X-receptor (FXR) signaling pathway (AID 743217; active = well fitted inhibition curve with a large enough effect in the signal ratio in the repeat runs, not every such curve was filed as active; the % refers to the signal ratio)
Outline: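 HEK 293T FXR-UAS-bla, 5000 cells/well; compound + CDCA 50 uM final; 16 h, 37 °C; B/G FRET substrate 2 h RT; fluorescence.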

[15] = qHTS assay to identify small molecule agonists of the farnesoid-X-receptor (FXR) signaling pathway - cell viability counter screen (AID 743218); also: nearly all actives have a fitted effect of over 45% in size
Outline: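 HEK 293T FXR-bla cells; 5 h pre-incubation, 16 h compound exposure at 37 C; LiveBLAzer substrate 2 h RT, then CellTiter-Glo 30 min RT, luminescence.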

[16] = biological target: Bile acid receptor (Homo sapiens) (UniProt Q96RI1); assay: qHTS assay to identify small molecule agonists of the farnesoid-X-receptor (FXR) signaling pathway (AID 743220; active = well fitted activation curve with a large enough effect in the signal ratio in the repeat runs, not every such curve was filed as active; the % refers to the signal ratio)
Outline: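 Beta-lactamase reporter under UAS control in GeneBLAzer FXR HEK 293T cells (5000/well) measured with LiveBLAzer FRET substrate after 2 h at room temperature. Compound exposure lasted 16 h at 37C.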

[17] = qHTS assay to identify small molecule antagonists of the farnesoid-X-receptor (FXR) signaling pathway - cell viability counter screen (AID 743221; active = well fitted cell-killing curve with a large enough effect in the repeat runs, not every such curve was filed as active; also: nearly all actives have a fitted effect of over 50% in size)
Outline: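 Luminescence from CellTiter-Glo measures cytotoxicity in GeneBLAzer FXR-UAS-bla HEK 293T cells. Cells were exposed to compounds with 50 uM chenodeoxycholic acid (final) for 16 h at 37 C, in wells also used for the reporter readout.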

[18] = biological target: Vitamin D3 receptor (Homo sapiens) (UniProt P11473); assay: qHTS assay to identify small molecule antagonists of the vitamin D receptor (VDR) signaling pathway (AID 743223; active = well fitted inhibition curve with a large enough effect in the signal ratio in the repeat runs, not every such curve was filed as active; the % refers to the signal ratio)
Outline: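 Antagonist mode uses 1alpha,25-dihydroxyvitamin D3 at 3 nM final as stimulus. VDR-bla cells receive compounds in DMSO, incubate 16 h at 37C, then a beta-lactamase FRET substrate for 2 h at room temperature before fluorescence measurement.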

[19] = biological target: Peroxisome proliferator-activated receptor delta (Homo sapiens) (UniProt Q03181); assay: qHTS assay to identify small molecule agonists of the peroxisome proliferator-activated receptor delta (PPARd) signaling pathway (AID 743212; calls by dose curve)
Outline: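 Quantitative high-throughput agonist screen in a HEK293H beta-lactamase reporter line under UAS control. Compounds in DMSO, at 37 C. Fluorescence read after 2 h with FRET substrate at room temperature.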

[20] = biological target: Vitamin D3 receptor (Homo sapiens) (UniProt P11473); assay: qHTS assay to identify small molecule agonists of the vitamin D receptor (VDR) signaling pathway (AID 743222; calls by dose curve)
Outline: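 VDR-bla cells, 2,000/well; 4 h preincubation 37C; cpd (DMSO) 16 h; LiveBLAzer B/G substrate 2 h RT; fluorescence intensity read.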
% is scaled to controls: 0 for no effect and ±100 for the full control effect.

Chain of Peroxisome proliferator-activated receptor delta (Homo sapiens) (Q03181 whole entry, looked up): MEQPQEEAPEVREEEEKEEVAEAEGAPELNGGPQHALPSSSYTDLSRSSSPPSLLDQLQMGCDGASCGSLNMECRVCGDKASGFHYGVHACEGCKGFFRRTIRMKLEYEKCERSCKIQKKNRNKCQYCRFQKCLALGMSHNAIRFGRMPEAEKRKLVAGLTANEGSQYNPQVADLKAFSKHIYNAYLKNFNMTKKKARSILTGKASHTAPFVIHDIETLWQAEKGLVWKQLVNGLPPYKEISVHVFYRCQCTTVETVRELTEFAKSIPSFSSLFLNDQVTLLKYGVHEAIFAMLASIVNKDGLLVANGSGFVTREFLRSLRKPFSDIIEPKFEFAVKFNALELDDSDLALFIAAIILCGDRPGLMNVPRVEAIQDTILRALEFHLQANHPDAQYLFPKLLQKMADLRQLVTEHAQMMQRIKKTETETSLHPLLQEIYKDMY
Chain of Peroxisome proliferator-activated receptor gamma (Homo sapiens) (P37231 whole entry, looked up): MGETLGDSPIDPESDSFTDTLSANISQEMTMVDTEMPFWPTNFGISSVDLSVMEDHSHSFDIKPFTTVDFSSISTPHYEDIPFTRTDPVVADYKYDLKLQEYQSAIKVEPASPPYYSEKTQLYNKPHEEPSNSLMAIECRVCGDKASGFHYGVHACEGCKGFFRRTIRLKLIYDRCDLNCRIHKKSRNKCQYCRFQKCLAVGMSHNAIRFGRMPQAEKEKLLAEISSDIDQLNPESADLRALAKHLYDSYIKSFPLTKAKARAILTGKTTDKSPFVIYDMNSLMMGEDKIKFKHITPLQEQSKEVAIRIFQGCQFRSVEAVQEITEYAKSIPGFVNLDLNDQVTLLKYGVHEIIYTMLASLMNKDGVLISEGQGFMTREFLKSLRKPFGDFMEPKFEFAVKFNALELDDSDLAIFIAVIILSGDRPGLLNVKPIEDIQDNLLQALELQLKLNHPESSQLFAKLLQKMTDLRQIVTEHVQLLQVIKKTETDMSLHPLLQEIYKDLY
Chain of Bile acid receptor (Homo sapiens) (Q96RI1 whole entry, looked up): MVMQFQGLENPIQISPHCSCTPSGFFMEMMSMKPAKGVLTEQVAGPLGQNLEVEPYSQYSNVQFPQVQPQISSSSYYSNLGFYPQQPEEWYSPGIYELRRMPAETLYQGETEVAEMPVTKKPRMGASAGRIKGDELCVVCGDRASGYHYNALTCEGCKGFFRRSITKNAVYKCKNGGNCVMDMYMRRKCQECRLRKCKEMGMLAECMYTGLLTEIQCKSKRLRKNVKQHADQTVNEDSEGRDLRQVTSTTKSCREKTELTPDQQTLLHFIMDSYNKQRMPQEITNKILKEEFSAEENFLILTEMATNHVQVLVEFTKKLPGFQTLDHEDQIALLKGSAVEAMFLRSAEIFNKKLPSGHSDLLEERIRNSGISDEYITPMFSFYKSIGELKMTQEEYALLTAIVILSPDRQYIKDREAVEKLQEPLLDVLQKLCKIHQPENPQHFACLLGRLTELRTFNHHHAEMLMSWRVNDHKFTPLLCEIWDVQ
Chain of Vitamin D3 receptor (Homo sapiens) (P11473 whole entry, looked up): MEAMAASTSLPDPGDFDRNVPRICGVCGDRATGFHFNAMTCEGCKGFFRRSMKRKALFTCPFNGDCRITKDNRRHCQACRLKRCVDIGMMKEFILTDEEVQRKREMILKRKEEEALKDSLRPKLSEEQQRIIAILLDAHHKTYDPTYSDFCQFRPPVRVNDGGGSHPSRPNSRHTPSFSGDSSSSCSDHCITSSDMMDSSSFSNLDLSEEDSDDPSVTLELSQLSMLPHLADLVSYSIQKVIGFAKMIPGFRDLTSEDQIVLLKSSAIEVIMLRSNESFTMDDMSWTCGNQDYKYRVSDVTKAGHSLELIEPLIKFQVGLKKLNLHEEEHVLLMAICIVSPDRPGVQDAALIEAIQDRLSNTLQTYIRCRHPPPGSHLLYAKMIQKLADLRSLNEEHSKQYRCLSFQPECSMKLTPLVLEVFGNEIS
Chain of Aryl hydrocarbon receptor (Homo sapiens) (P35869 whole entry, looked up): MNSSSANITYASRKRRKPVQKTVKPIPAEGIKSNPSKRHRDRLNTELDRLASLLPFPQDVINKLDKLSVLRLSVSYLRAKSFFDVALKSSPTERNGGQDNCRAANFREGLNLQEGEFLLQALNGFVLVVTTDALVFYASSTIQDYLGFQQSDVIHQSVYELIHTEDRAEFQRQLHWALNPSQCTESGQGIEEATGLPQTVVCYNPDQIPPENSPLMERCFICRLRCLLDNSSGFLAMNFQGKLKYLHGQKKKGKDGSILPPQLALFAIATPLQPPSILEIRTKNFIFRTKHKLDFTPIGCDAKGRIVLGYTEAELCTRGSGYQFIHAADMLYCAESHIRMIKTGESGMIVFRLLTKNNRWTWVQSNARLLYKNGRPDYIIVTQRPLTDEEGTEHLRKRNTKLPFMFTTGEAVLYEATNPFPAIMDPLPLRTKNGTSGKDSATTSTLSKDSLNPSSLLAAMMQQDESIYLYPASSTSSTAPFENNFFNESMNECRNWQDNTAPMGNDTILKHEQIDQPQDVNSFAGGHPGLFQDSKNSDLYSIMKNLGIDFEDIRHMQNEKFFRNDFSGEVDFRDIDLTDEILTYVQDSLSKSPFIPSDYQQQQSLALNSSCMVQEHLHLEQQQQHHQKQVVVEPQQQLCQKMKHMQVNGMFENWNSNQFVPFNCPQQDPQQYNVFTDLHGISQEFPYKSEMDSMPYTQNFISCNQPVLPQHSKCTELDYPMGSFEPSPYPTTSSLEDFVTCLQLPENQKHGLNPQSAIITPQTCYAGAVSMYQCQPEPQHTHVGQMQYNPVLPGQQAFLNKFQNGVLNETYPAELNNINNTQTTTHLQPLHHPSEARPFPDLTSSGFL

COCc1ccc(COC)cc1
inactive: Potency [1] | Potency [2] | Potency [3] | outcome [4] | outcome [5] | Potency [6] | Potency [7] | outcome [8] | outcome [9] | outcome [10] | Potency [11] | Potency [12] | outcome [13] | outcome [14] | outcome [15] | outcome [16] | Potency [17] | outcome [18]

C[C@H](O)C(=O)Nc1c(I)c(C(=O)NC(CO)CO)c(I)c(C(=O)NC(CO)CO)c1I
inactive: Potency [1] | Potency [2] | Potency [3] | outcome [4] | outcome [5] | Potency [6] | Potency [7] | outcome [8] | outcome [9] | outcome [10] | Potency [11] | outcome [19] | Potency [12] | outcome [13] | Potency [17] | outcome [20] | outcome [18]

CC(C)(O)Cc1ccccc1
inactive: Potency [1] | Potency [2] | Potency [3] | outcome [4] | outcome [5] | Potency [6] | Potency [7] | outcome [8] | outcome [9] | outcome [10] | Potency [11] | outcome [19] | Potency [12] | outcome [13] | Potency [17] | outcome [20]

CC1=CC(C)C(C=O)C(C)C1 (stereo unspecified)
inactive: Potency [1] | Potency [2] | Potency [3] | outcome [4] | outcome [5] | Potency [6] | Potency [7] | outcome [8] | outcome [9] | outcome [10] | Potency [11] | Potency [12] | outcome [14] | outcome [15] | outcome [16] | outcome [20] | outcome [18]

CCCCc1ccc2cccc(S(=O)(=O)O)c2c1
inactive: Potency [1] | Potency [2] | Potency [3] | outcome [4] | outcome [5] | Potency [6] | Potency [7] | outcome [8] | outcome [9] | outcome [10] | Potency [11] | outcome [19] | Potency [12] | outcome [13] | outcome [15] | Potency [17] | outcome [20] | outcome [18]

C=CC(=O)N1CCOCC1
inactive: Potency [1] | Potency [2] | Potency [3] | outcome [4] | outcome [5] | Potency [6] | Potency [7] | outcome [8] | outcome [9] | outcome [10] | Potency [11] | outcome [19] | Potency [12] | outcome [13] | outcome [14] | outcome [15] | outcome [16] | Potency [17] | outcome [20]

OCCCCCCO
inactive: Potency [1] | Potency [2] | Potency [3] | outcome [4] | outcome [5] | Potency [6] | Potency [7] | outcome [8] | outcome [9] | outcome [10] | Potency [11] | outcome [19] | Potency [12] | outcome [13] | outcome [14] | outcome [15] | outcome [16] | Potency [17] | outcome [18]

CCCC=O
inactive: Potency [1] | Potency [2] | Potency [3] | outcome [4] | outcome [5] | Potency [6] | Potency [7] | outcome [8] | outcome [9] | outcome [10] | Potency [11] | outcome [19] | outcome [13] | outcome [15] | Potency [17] | outcome [20]

CC1CCN(CCCC(=O)c2ccc(F)cc2)CC1
inactive: Potency [1] | Potency [2] | Potency [3] | outcome [4] | outcome [5] | Potency [6] | Potency [7] | outcome [8] | outcome [9] | outcome [10] | Potency [11] | Potency [12] | outcome [14] | outcome [15] | outcome [16] | Potency [17]

COC(C(=O)O)c1ccccc1 (stereo unspecified)
inactive: Potency [1] | Potency [2] | Potency [3] | outcome [4] | outcome [5] | Potency [6] | Potency [7] | outcome [8] | outcome [9] | outcome [10] | Potency [11] | outcome [19] | Potency [12] | outcome [13] | outcome [14] | outcome [15] | outcome [16] | Potency [17] | outcome [18]

COC(=O)C1=C(C)NC(C)=C(C(=O)OCC(C)=O)C1c1ccccc1[N+](=O)[O-] (stereo unspecified)
inactive: outcome [4] | outcome [5] | Potency [6] | Potency [7] | outcome [8] | outcome [9] | outcome [10] | Potency [11] | outcome [19] | Potency [12] | outcome [13] | outcome [14] | outcome [15] | outcome [16] | Potency [17] | outcome [20] | outcome [18]
active: Potency [1] 26.6 µM | Potency [2] 8.41 µM | Potency [3] 29.8 µM

CC(C)(C)CC(C)(C)N
inactive: Potency [1] | Potency [2] | Potency [3] | outcome [4] | outcome [5] | Potency [6] | Potency [7] | outcome [8] | outcome [9] | outcome [10] | Potency [11] | outcome [19] | Potency [12] | outcome [13] | outcome [15] | Potency [17] | outcome [20] | outcome [18]

OCC(CO)(CO)COCC(CO)(CO)CO
inactive: Potency [1] | Potency [2] | Potency [3] | outcome [4] | outcome [5] | Potency [6] | Potency [7] | outcome [8] | outcome [9] | outcome [10] | Potency [11] | Potency [12] | outcome [14] | outcome [15] | outcome [16] | Potency [17] | outcome [20] | outcome [18]

CCC(C)(C)C1CCC(OC)CC1 (stereo unspecified)
inactive: Potency [1] | Potency [2] | Potency [3] | outcome [4] | outcome [5] | Potency [6] | Potency [7] | outcome [8] | outcome [9] | outcome [10] | Potency [11] | outcome [19] | Potency [12] | outcome [13] | outcome [14] | outcome [15] | outcome [16] | Potency [17] | outcome [20] | outcome [18]

NCC[C@H](O)C(=O)N[C@@H]1C[C@H](N)[C@@H](O[C@H]2O[C@H](CN)[C@@H](O)[C@H](O)[C@H]2O)[C@H](O)[C@H]1O[C@H]1O[C@H](CO)[C@@H](O)[C@H](N)[C@H]1O
inactive: Potency [1] | Potency [2] | Potency [3] | outcome [4] | ratio activity, negative = inhibition [5] 0.895% [at 0.55 µM] | activity change, negative = cytotoxicity [6] 0.328% [at 0.55 µM] | activation [7] 2.58% [at 0.756 µM] | viability change, negative = cytotoxic [8] -0.425% [at 0.756 µM] | activity change, negative = cytotoxicity [9] -14.9% [at 0.55 µM] | activation [10] 0.848% [at 0.55 µM] | activity change, negative = cytotoxicity [11] 6.61% [at 0.55 µM] | activation [19] 0% [at 0.55 µM] | viability change, negative = cytotoxic [12] -2.06% [at 0.575 µM] | ratio activity, negative = inhibition [13] 4.4% [at 0.575 µM] | activity change, negative = cytotoxicity [17] 9.05% [at 0.55 µM]
